Screening results as filed in PubChem BioAssay.
The sample as a whole holds a higher share of hits than the screen did.
Sa helicase inh: blocks Staphylococcus aureus DNA helicase; purified S. aureus helicase, fluorescence unwinding assay; inhibition, % (concentration not given with the values); 120,000 compounds, 0.05% hits; AID 485395; in the data active means inhibition above about 25%, passing the limit was not always enough
Sa growth inh: blocks Staphylococcus aureus growth. S. aureus RN4220 growth, OD600, 20 h, 42 °C; active compounds read low. 170,000 compounds, 0.53% hits. relative growth, % (no concentration beside the values);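 active means relative growth at most 50% at the other temperature and 20+ points below 30 °C, or under 10% at both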
Large screens that a line does not name were inactive.

c1ccc(Cn2ccnc2)cc1	none (no result: Sa helicase inh)
Cc1ccc(-n2c(CCC(=O)O)nc3ccccc3c2=O)cc1	none
O=C1C2CC(CN3CCCC[C@@H]23)[C@H]2CCCCN12 (stereo partly specified)	none
O=C1NC(=S)NC(=O)C1=C/C=C/c1ccco1	none
CN1CCN(c2ccccc2NC(=O)C2CCC2)CC1	none
CN1CCCCC1c1cccnc1N (stereo unspecified)	none
CC12CC[C@@H]3C(=O)CCC(O)CC(=O)CC[C@H]3C1(O)CCC2C1=CC(=O)OC1 (stereo partly specified)	none
c1ccc2c(CNC3CCCC3)c[nH]c2c1	none (no result: Sa helicase inh)
CN(C)C(=O)Oc1cccc2cccnc12	none
N#CC(C#N)=C(C#N)c1ccc(Nc2ccccc2)cc1	none
Clc1ccc(CSC(Cn2ccnc2)c2ccc(Cl)cc2Cl)cc1 (stereo unspecified)	Sa growth inh -0.3 (no result: Sa helicase inh)
CCCN1CC2(COC)CC[C@H](OC)[C@@]34CC[C@H](COC)[C@@H](O)C[C@@](C)(O)C(O)([C@@H](OC)[C@H]23)[C@H]14	none
O=c1c2ccccc2nc(CO)n1-c1ccc2c(c1)OCO2	none
Oc1cccc2cccnc12	Sa growth inh 0.2 (no result: Sa helicase inh)
Cc1cc(C)n(C(=O)CN2C(=O)CN=C(c3ccccc3)c3cc(Br)ccc32)n1	none
CCCC1COC(Cn2cncn2)(c2ccc(Cl)cc2Cl)O1 (stereo unspecified)	Sa growth inh 5.4
Cc1oc2ccccc2c1-c1ccc2ccccc2n1	Sa growth inh 34
CCn1nc(-c2ccccc2)nc2c(=O)n(C)c(=O)nc1-2	Sa growth inh 0.3
N#CCSc1ccccc1NC(=O)CN1CC=C(c2ccccc2)CC1	none
O=c1c2ccccc2[se]n1-c1ccccc1	Sa growth inh 0.3 (no result: Sa helicase inh)
Clc1ccc(CO/N=C(\Cn2ccnc2)c2ccc(Cl)cc2Cl)c(Cl)c1	Sa growth inh -0.4 (no result: Sa helicase inh)
Fc1cccc(Cl)c1CN1CCNCC1	none
Clc1ccc(COC(Cn2ccnc2)c2ccc(Cl)cc2Cl)cc1 (stereo unspecified)	Sa growth inh -0.6 (no result: Sa helicase inh)
CCN(CC)C(=O)c1ccc(NC(=O)Cn2nc(-c3ccccc3)c3ccccc3c2=O)cc1	none
O=C1NC(=O)C(C2CCS(=O)(=O)C2)C(=O)N1 (stereo unspecified)	none
O=C1NC(=O)C2(CCOCC2)C(=O)N1	none
N#CC(C#N)=NNc1ccccc1	Sa growth inh 0.0
O=c1c2ccccc2nc(-c2ccccc2)n1-c1ccccc1	none
CCn1nc(-c2cccnc2)nc2c(=O)n(C)c(=O)nc1-2	Sa growth inh -0.2
CN(C(=O)Oc1ccccc1)c1ccc(C(O)(C(F)(F)F)C(F)(F)F)cc1	none
